From PubChem BioAssay
An excerpt weighted towards active compounds, which were near 2.8% of everything screened.
Mito fusion yeast = mitochondrial division inhibition or fusion activation; S. cerevisiae fusion-defective mutant growth rescue, CellTiterGlo 48 h; Potency, µM (top dose mostly 46.1 µM), most hits filed as activators; hit rate 0.23% among 320,000; AID 485298; also: nearly all actives have a fitted effect of over 45% in size
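Temperature-sensitive fusion-defective S. cerevisiae (e.g. fzo1-1, mgm1-5) were grown with compound in YPEG medium (3% ethanol, 3% glycerol) for 48 hours at 37C. Growth rescue was measured as viability by CellTiterGlo luminescence after 10 minutes at ambient.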
GLP1R inv ag = acts as inverse agonist at human GLP-1 receptor; P43220; HEK293 GLP-1R CRE-luciferase, luminescence, 24 h; GLP-1R form is constitutively active; Potency, µM (top dose mostly 38.3 µM), hits mostly inhibitors; hit rate 1.6% among 410,000; AID 624417; also: nearly all actives have a fitted effect of over 55% in size
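Cells are plated, allowed 12 hours at 37 deg C, then treated with compounds for 24 hr before luciferase detection reagent is added and luminescence is read after 12 min at room temperature. The HEK293 line carries constitutively active GLP-1R with a cAMP-responsive reporter.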
BRCA1 expr up = increases BRCA1 expression; MCF7-BRCA1-FFLuc reporter, luminescence, 48 h; response scale: scaled: vehicle 0%, 10 µM genistein 100%; Potency, µM (series often up to 46.1 µM), usual class: activators; hit rate 1.1% among 380,000; AID 624202; also: nearly all actives have a fitted effect of over 80% in size
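Luminescence from a BRCA1-driven firefly luciferase in MCF7 cells was the read-out, taken 15 min after substrate addition following 48 h compound exposure at 37 °C. Data were normalized to a 10 microM genistein control and DMSO vehicle.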
GLP-1R agonist = agonists of human GLP-1 receptor; P43220; HEK293 GLP-1R CRE-luciferase, luminescence, 4-6 h; cells express a hypersensitive GLP-1R form; Potency, µM (titrated, usually from 45.6 µM), actives largely listed as activators; hit rate 0.007% among 380,000; AID 624172
GLP1R cytotox = cytotoxicity in counter-screen for GLP-1R inverse agonists. HEK293 cAMP-luciferase reporter cells, luminescence, 24 h. Potency, µM (doses to about 38.3 µM), hits mostly inhibitors. hit rate 0.13% among 410,000. AID 624418;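 also: loss of luciferase light is scored as toxicity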
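Here, cytotoxicity is scored as loss of luminescence. The MLSMR collection was tested on cells seeded in medium containing 10% Nu serum, with a 24 hr compound exposure preceded by 12 hours of culture.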
Of the large screens only hits and unclear results are named; the others gave an inactive call. Calls follow the shape of the dose curve; as a rule, active = well fitted curve in the direction sought with a large enough effect; inconclusive = small, poorly fitted or top-dose-only effect, or another doubt; inactive = no such curve, though single readings can be large; an effect the other way counts as inactive or inconclusive.

CC(=O)Nc1ccc(S(=O)(=O)Nc2cc(C)ccn2)cc1	none
COc1ccc(CCC(=O)Nc2ccc(Cl)c(S(=O)(=O)N3CCCC3)c2)cc1	GLP1R inv ag 10µM
C=CCOc1ccc(C2N3CC4(CC)CN2CC(CC)(C3)C4=O)cc1 (configuration not stated)	GLP1R inv ag 11µM
COc1ccc(CCNc2nc(-c3ccccc3OC)cc(C(F)(F)F)n2)cc1OC	GLP1R inv ag 3.5µM (no result: Mito fusion yeast)
CCOC(=O)c1c(-c2ccccc2)csc1NC(=O)CSc1ccccc1	GLP1R inv ag inconclusive
O=C(COc1ccccc1)NCC1(N2CCCCC2)CCCCC1	none
CCOC(=O)C1=C(C)NC(C)=C(C(=O)OCC)C1c1c(F)c(F)c(F)c(F)c1F	Mito fusion yeast 2.3µM (no result: GLP1R inv ag, BRCA1 expr up, GLP-1R agonist, GLP1R cytotox)
COc1cc(SC)ccc1C(=O)Nc1ccc(Cl)cn1	GLP1R inv ag 2.2µM
COc1ccc2c(CN(C)c3ccccc3)cc(=O)oc2c1	GLP1R inv ag inconclusive
N#C/C(=C/c1ccc(Sc2nc3ccccc3[nH]2)o1)c1cccc(Br)c1	GLP1R inv ag 10µM
CCOc1ccccc1CN1CCN(C2CCN(c3ccccc3F)CC2)CC1CCO (configuration not stated)	GLP1R inv ag 11µM
CCN(CC)CCNc1ccc(CO)c2oc3cc(Cl)ccc3c(=O)c12	GLP1R inv ag 4.5µM (no result: Mito fusion yeast)
CCOC(=O)/C(=C/Nc1ccccc1)[N+](=O)[O-]	none
CCC(CC)C(=O)N1CCc2cc(OC)c(OC)cc2C1COc1ccccc1OC (configuration not stated)	GLP1R inv ag inconclusive (no result: Mito fusion yeast)
